From PubChem BioAssay (EPA / NIEHS)
Where “and” joins values, the source holds several entries; their conditions need not be identical. Equal values may be shown once. Some compounds were tested as several samples or in several runs, with calls that do not always agree. Calls of active or inactive are those of the source. How the source made its calls: active means hit-call score of the fitted dose curve at least 0.9, where 1 is the maximum; inactive means score below 0.9.

What was measured:
[1] = read-out: Interleukin 17F (IL17F), IL17F (gene 112744); assay: BSK_BT_xIL17F: BioMAP Diversity Plus: BT Assay for Interleukin 17F (IL17F) Biomarker Activity (AID 2284243); conditions: primary human B cells with PBMC
Summary of the method: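 Measures secreted IL-17F from a human B cell plus PBMC co-culture at 24 h post-dose by Luminex xMAP, with DMSO defining baseline activity.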

[2] = read-out: Actin alpha 1 (ACTA1), ACTA1 (gene 58); assay: BSK_MyoF_ACTA1: BioMAP Diversity Plus: MyoF Assay for Actin alpha 1 (ACTA1) Biomarker Activity (AID 2284244); conditions: primary human lung fibroblasts
Summary of the method: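 Human lung fibroblast (MyoF system) cultures dosed with test chemical; alpha-SMA measured by ELISA 24 h after dosing, normalized to DMSO control. Cytotoxicity tracked in parallel cultures by SRB total-protein staining.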

[3] = read-out: Interleukin 2 (IL2), IL2 (gene 3558); assay: BSK_BT_xIL2: BioMAP Diversity Plus: BT Assay for Interleukin 2 (IL2) Biomarker Activity (AID 2284245); conditions: primary human B cells with PBMC
Summary of the method: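 Human B cell plus PBMC co-culture, 24 h after chemical dosing; secreted IL-2 quantified by Luminex xMAP multiplex, fitted for signal gain against DMSO baseline.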

[4] = read-out: Basic fibroblast growth factor (bFGF), FGF2 (gene 2247); assay: BSK_MyoF_bFGF: BioMAP Diversity Plus: MyoF Assay for Basic fibroblast growth factor (bFGF) Biomarker Activity (AID 2284246); conditions: primary human lung fibroblasts
Summary of the method: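 Human lung fibroblast cultures were dosed and measured 24 h later in 96-well format. bFGF biomarker levels quantified by ELISA, with activity fitted in the positive direction against DMSO.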

[5] = read-out: Collagen IV, COL4A1 (gene 1282); assay: BSK_MyoF_CollagenIV: BioMAP Diversity Plus: MyoF Assay for Collagen IV Biomarker Activity (AID 2284247); conditions: primary human lung fibroblasts
Summary of the method: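 Primary human lung fibroblasts (MyoF system) dosed 24 h; Collagen IV measured by ELISA. Activity fitted in positive direction against DMSO; cytotoxicity tracked by SRB total-protein staining in parallel cultures.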

[6] = read-out: Monokine induced gamma interferon (MIG), CXCL9 (gene 4283); assay: BSK_KF3CT_MIG: BioMAP Diversity Plus: KF3CT Assay for Monokine induced gamma interferon (MIG) Biomarker Activity (AID 2284248); conditions: primary human keratinocytes with fibroblasts
Protocol: BSK_KF3CT is a cell-based, multiplexed-readout assay that uses keratinocytes and foreskin fibroblasts, a human skin primary cell co-culture, with measurements taken at 24 hours after chemical dosing in a 96-well plate.BSK_KF3CT_MIG is an assay component measured in the BSK_KF3CT assay. It measures MIG antibody related to regulation of gene expression using ELISA technology.Data from the assay component BSK_KF3CT_MIG was analyzed at the endpoint, BSK_KF3CT_MIG, in the positive analysis fitting direction relative to DMSO as the negative control and baseline of activity. Using a type of binding reporter, gain or loss-of-signal activity can be used to understand protein changes. To generalize the intended target to other relatable targets, this assay endpoint is annotated to the 'cytokine' intended target family, where the subfamily is 'chemotactic factor'.
(§1) The levels of cell surface (or secreted, indicated by the prefix "s") biomarker endpoints were measured by ELISA. Overt cytotoxicity to cells in confluent adherent cultures (all systems other than the BT system) was assessed by measuring total protein levels using sulforhodamine B (SRB) staining in parallel cultures at the time of biomarker measurements, indicated as SRB endpoints. For proliferation assays for adherent cell types, individual cell types are cultured at sub-confluence and relative cell numbers quantified by SRB staining at time points optimized for each system (48 h: 3C and CASM3C systems; 72 h: BT and HDF3CGF systems; 96 h: SAg system). SRB was performed by staining cells with 0.1% SRB after fixation with 10% TCA and reading wells at 560 nm.Viability and proliferation of PBMC (T cells) was quantified by Alamar Blue reduction for the SAg and BT systems. For PBMC viability (referred to as PBMC Cytotoxicity within the assay endpoint names), cells were plated (75,000/well in a 96-well plate) and then chemical samples added for 1 h before addition of activators, SEB and TSST-1 (20 ng/mL final concentration each). Cells were incubated for 90 h. Then, Alamar Blue (20 uL/well) (Invitrogen, Cat DAL1100) was added for 6 h, and the plates were read with a fluorescence microplate reader at 546/580 nm (excitation/emission). For PBMC proliferation, cells were plated and activated as above but incubated for only 16 h prior to addition of Alamar Blue. Plates were read after 6 h.

[7] = read-out: Collagen I, COL1A1 (gene 1277); assay: BSK_hDFCGF_CollagenI: BioMAP Diversity Plus: hDFCGF Assay for Collagen I Biomarker Activity (AID 2284250); conditions: primary human foreskin fibroblasts
Protocol: BSK_hDFCGF is a cell-based, multiplexed-readout assay that uses foreskin fibroblast, a human skin primary cell, with measurements taken at 24 hours after chemical dosing in a 96-well plate.BSK_hDFCGF_CollagenI is an assay component measured in the BSK_hDFCGF assay. It measures Collagen I antibody related to regulation of gene protein expression using ELISA technology.Data from the assay component BSK_hDFCGF_CollagenI was analyzed at the endpoint, BSK_hDFCGF_CollagenI, in the positive analysis fitting direction relative to DMSO as the negative control and baseline of activity. Using a type of binding reporter, gain or loss-of-signal activity can be used to understand protein changes. To generalize the intended target to other relatable targets, this assay endpoint is annotated to the 'cell adhesion molecules' intended target family, where the subfamily is 'collagen'.
as §1

[8] = read-out: Interferon-inducible T-cell alpha chemoattractant (ITAC), CXCL11 (gene 6373); assay: BSK_hDFCGF_ITAC: BioMAP Diversity Plus: hDFCGF Assay for Interferon-inducible T-cell alpha chemoattractant (ITAC) Biomarker Activity (AID 2284251); conditions: primary human foreskin fibroblasts
Summary of the method: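 ELISA readout of I-TAC after 24 h chemical exposure; human dermal foreskin fibroblast primary cells. Positive-direction fitting vs DMSO baseline. Parallel SRB total-protein staining (0.1% SRB after 10% TCA fixation, 560 nm) flags cytotoxicity.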

[9] = read-out: Plasminogen activator inhibitor-1 (PAI1), SERPINE1 (gene 5054); assay: BSK_KF3CT_PAI1: BioMAP Diversity Plus: KF3CT Assay for Plasminogen activator inhibitor-1 (PAI1) Biomarker Activity (AID 2284252); conditions: primary human keratinocytes with fibroblasts
Summary of the method: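 Human keratinocyte/foreskin fibroblast co-culture dosed for 24 h; PAI-1 measured by ELISA, fitted in positive direction against DMSO baseline. Parallel SRB total-protein staining (0.1% SRB, 560 nm) assesses overt cytotoxicity.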

[10] = read-out: Interleukin-8 (IL8), CXCL8 (gene 3576); assay: BSK_KF3CT_IL8: BioMAP Diversity Plus: KF3CT Assay for Interleukin-8 (IL8) Biomarker Activity (AID 2284254); conditions: primary human keratinocytes with fibroblasts
Summary of the method: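 ELISA detection of IL-8 from a human skin co-culture, keratinocytes with foreskin fibroblasts, at 24 h following chemical exposure, with gain of signal scored against DMSO controls.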

Measured: AC50

C=C(C)C(=O)OCCOCCOCCOC(=O)C(=C)C
inactive: [1] | [2] | [3] | [4] | [5]

CC1(C)CCC[C@]2(C)[C@H]3CCO[C@]3(C)CC[C@@H]12
active: [6] 36.6 µM and 36.2 µM | [7] 18.7 µM | [8] 30.5 µM and 30.9 µM | [9] 34.7 µM and 34.6 µM | [10] 36.8 µM and 31.3 µM
inactive: [7]

O=C1OC[C@H](Cc2cccc(O)c2)[C@H]1Cc1cccc(O)c1
inactive: [1] | [2] | [3] | [4] | [5]

Oc1c(Cl)cc(Cl)c(Cl)c1Cc1c(O)c(Cl)cc(Cl)c1Cl
inactive: [5]
active: [1] 9.92 µM | [2] 0.469 µM | [3] 19.6 µM | [4] 1.32 µM

COc1cc(Cl)c(OC)cc1N
inactive: [1] | [2] | [3] | [4] | [5]

O=C(Nc1ccc2c(O)c(N=Nc3ccc(N=Nc4ccc(S(=O)(=O)O)cc4)cc3)c(S(=O)(=O)O)cc2c1)c1ccccc1
inactive: [6] | [7] | [9] | [10]
active: [8] 32.3 µM and 27.1 µM

CC(C)(C)CC(C)(C)c1ccc(OCCOCC[N+](C)(C)Cc2ccccc2)cc1
active: [1] 8.64 µM | [2] 8.1 µM | [3] 6.28 µM | [4] 8.49 µM | [5] 8.51 µM

C=CC(C)(O)CCC=C(C)C (configuration not stated)
inactive: [6] | [7] | [8] | [9] | [10]

O=C1c2ccccc2C(=O)c2c(O)ccc(O)c21
active: [1] 9.01 µM | [3] 3.97 µM
inactive: [2] | [4] | [5]

CC=Cc1ccc(OCC)c(O)c1
inactive: [1] | [2] | [3] | [4] | [5]

CSCCC=O
inactive: [1] | [2] | [3] | [4] | [5]

c1ccc(Oc2ccccc2)cc1
inactive: [1] | [2] | [3] | [4] | [5]

CC(CN=Cc1ccccc1O)N=Cc1ccccc1O (configuration not stated)
inactive: [6] | [7] | [8] | [9] | [10]

CC(C=O)Cc1ccc(C(C)(C)C)cc1 (configuration not stated)
active: [2] 31.6 µM
inactive: [1] | [3] | [4] | [5]

O=CN1CCOCC1
inactive: [6] | [7] | [8] | [9] | [10]

CCOC(=O)C(C#N)=C(c1ccccc1)c1ccccc1
inactive: [6] | [7] | [8] | [9] | [10]
active: [8] 26.1 µM

CCCCN(CCCC)C(=O)N(CCCC)CCCC
active: [1] 29 µM | [2] 6.35 µM | [3] 32.5 µM | [4] 10.1 µM | [5] 8.89 µM

c1ccc2cc(Nc3ccc(Nc4ccc5ccccc5c4)cc3)ccc2c1
inactive: [1] | [2] | [3] | [4] | [5]

C=C(C)C(=O)OCC(CC)(COC(=O)C(=C)C)COC(=O)C(=C)C
active: [1] 27.5 µM | [2] 10.5 µM | [3] 19.7 µM | [4] 29.4 µM | [5] 14.6 µM

CCCCCC(C=O)=Cc1ccccc1
active: [2] 29.5 µM
inactive: [1] | [3] | [4] | [5]

O=C1OC2(c3ccccc31)c1ccc(O)c(Br)c1Oc1c2ccc(O)c1Br
active: [5] 4.52 µM
inactive: [1] | [2] | [3] | [4]

CCCCCCC(CO)CCCC (configuration not stated)
active: [6] 35.5 µM | [7] 36.4 µM and 30.8 µM | [8] 33.1 µM and 34.8 µM | [9] 32.7 µM and 31 µM | [10] 28.9 µM and 32.5 µM
